The record followed here is PubChem BioAssay AID977606 (Broad Institute, 2014).

Out of some 1,500 compounds screened, about 430 (29%) were called active. How the calls were made is not given here. Not all results are given here. Entries that show only a call come without a potency. Potency and affinity values are given separately.

This assay can be described thus: glucose-independent GLuc insulin release activation – cell-based, INS-1E, Gaussia luciferase, luminescence, cherry-pick, counter-screen for glucose-dependent insulin secretion activators, dose response (AID 977606). The settings on record: INS-1E Gaussia luciferase insulin secretion, no glucose, 100% = twice neutral-control luminescence; series mostly up to 35 µM. For orientation: The purpose of a counterscreen is to sort out artefacts and off-target activity.
Turning to `NS(=O)(=O)c1ccc(CNC(=O)c2cc(S(=O)(=O)N3CCOCC3)ccc2N2CCCC2)cc1`, the outcome was inactive. Consider `CCOc1ccc2oc(=O)cc(CN3CCOCC3)c2c1`, for which the result was inactive. Take `Cc1cccc(NC(=O)c2ccc(OCc3c(C)noc3C)cc2)c1C`: the result was inactive. With `CCCNC(=O)c1ccccc1NC(=O)COc1ccc(OC)cc1`, the result was inactive. Then `COc1ccc(Nc2nc(NCc3cccs3)nc3ccsc23)cc1OC`, with “inactive”; and `COc1ccc(C(=O)/C=C2\NCCc3cc(OC)c(OC)cc32)cc1OC`, with “inactive”. For the compound `COC(=O)c1ccc(OC)c(OC2CCCC2)c1`, the outcome was inactive. The value for `Cc1cccc2nc(-c3ccco3)c(Nc3ccccc3)n12` was “inactive”; that for `Cc1ccc(C(=O)c2sc(Nc3ccccc3)c(C#N)c2N)cc1` was “inactive”; that for `CNc1ccc2ncc(-c3ccc(OC)c(OC)c3)n2n1` was “inactive”.

Regarding `CC(C)CCn1c(N2CCCC2)nc2c1c(=O)[nH]c(=O)n2C`, the compound was called inactive. The value for `CN(Cc1ccccc1)c1nc2c(c(=O)[nH]c(=O)n2C)n1Cc1ccccc1` was “inactive”; that for `C/C(Cl)=C/CSc1nc2c(c(=O)[nH]c(=O)n2C)n1C(C)C` was “inactive”.

Take `CCCCCCn1c(SCC(C)C)nc2c1c(=O)[nH]c(=O)n2C`: the outcome was inactive. The value for `Cn1c(=O)[nH]c(=O)c2c1nc(NC1CCCC1)n2Cc1ccccc1` was “inactive”; that for `C/C=C/Cn1c(N2CCCCCC2)nc2c1c(=O)[nH]c(=O)n2C` was “inactive”; that for `CCCN1C[C@@H](C)[C@@H](OC)CN(C)C(=O)c2ccc(NC(=O)c3cccc(F)c3)cc2OC[C@H]1C` was “inactive”.

Regarding `O=C(O)C1Cc2c([nH]c3ccccc23)C(c2ccc3c(c2)OCO3)N1` (configuration not stated), the outcome was inactive.

In the case of `COc1cc2c(cc1OC)-c1cc(NCc3ccccn3)nc(=O)n1CC2`, the outcome was inactive. `CCOc1ccc(CCNS(=O)(=O)c2cn(C)cn2)cc1OCC`: the result was inactive. Turning to `CC(=O)N1CCN(C(=O)COC(=O)c2ccc(S(C)(=O)=O)cc2)CC1`, the call was inactive.

In the case of `CC(C)(C)NC(=O)N1c2ccccc2Sc2ccccc21`, the compound was classed as inactive. Regarding `CCn1ncc2c1C(=O)NC1c3ccccc3C(=O)N21` (configuration not stated), the result was inactive. The value for `O=C(NNC(=O)c1cc2cc3ccccc3nc2s1)c1cccc(C(F)(F)F)c1` was “inactive”; that for `Cc1cc(C)cc(C(=O)NC(=S)Nc2ccc(-c3cc4ccccc4oc3=O)cc2)c1` was “inactive”; that for `C=CCn1c(-c2csc(-c3ccc(OC)c(OC)c3)n2)n[nH]c1=S` was “inactive”. With `COc1ccc(-c2nc(CCl)cs2)cc1OC`, the compound was classed as inactive.

With `O=C(c1ccccc1)N(C(=O)c1ccccc1)N1CCCC1`, the compound was classed as inactive. As for `CN(c1ccc(C(=O)N2CCN(Cc3ccccc3)CC2)cc1)S(=O)(=O)c1ccccc1`, the compound was classed as inactive. The value for `CCCn1nc(NC(=O)c2ccco2)c2cc3ccccc3nc21` was “inactive”.

Turning to `CCn1nc(NC(=O)c2ccco2)c2cc3ccccc3nc21`, the compound was called inactive. Then `O=C1c2cccnc2C(Nc2ccc(F)c(Cl)c2)N1Cc1cccs1` (configuration not stated), with “inactive”; and `CCOc1cc(/C=N/NC(=O)CCn2nnc3ccccc32)ccc1O`, with “inactive”.

As for `CCOc1ccccc1OCCC(=O)NNC(=O)Cn1nc(C)cc1C`, the call was inactive.

Take `N#CCc1nn(-c2ccccc2)c2ncnc(N)c12`: the call was inactive. Then `CN(C)CCCN(C(=O)c1ccco1)c1nc2c(F)cccc2s1`, with “inactive”; and `O=C(c1cccnc1)N(Cc1ccccc1)c1ccccc1`, with “inactive”; and `COc1ccc(-c2nc(N3CCC(C)CC3)[nH]c(=O)c2C#N)cc1`, with “inactive”. Take `COc1ccc(-c2ccc(SCc3cccnc3)nn2)cc1OC`: the compound was classed as inactive. On to `CC(C)CCN(CC(=O)NCc1ccc(F)cc1)S(=O)(=O)c1ccccc1F`, for which the compound was classed as inactive. As for `O=C(COC(=O)C1CCC1)NC(=O)c1ccccc1`, the call was inactive. The value for `O=C(NN(Cc1ccccc1)Cc1ccccc1)c1ccccc1` was “inactive”; that for `O=C(c1ccc2c(c1)OCO2)N1CCN(S(=O)(=O)c2ccccc2)CC1` was “inactive”.

As for `O=C(O)c1ccc(S(=O)(=O)NCc2ccc3c(c2)OCO3)cc1`, the compound was classed as inactive.

Turning to `OC(c1ccc(Cl)cc1)C(CN1CCOCC1)c1ccccc1` (configuration not stated), the compound was called inactive. Then `CC(C)OCC(O)CN1CCC(Cc2ccccc2)CC1` (configuration not stated), with “inactive”. The value for `COC(=O)CN(c1cccc(C)c1)S(=O)(=O)c1ccccc1` was “inactive”; that for `COCCNC(=O)c1ccc(N(C)S(=O)(=O)c2ccc(OC)c(OC)c2)cc1` was “inactive”; that for `CCOc1ccc(-c2nc(CSc3nnc(N)s3)cs2)cc1OC` was “inactive”. On to `C=CCNC(=O)COc1coc(CN2CCN(C(=O)c3ccco3)CC2)cc1=O`, for which the compound was classed as inactive. Then `C=C[C@@]1(C)CC(=O)[C@]2(O)[C@@]3(C)[C@@H](O)CCC(C)(C)[C@@H]3[C@H](O)[C@H](OC(C)=O)[C@@]2(C)O1`, with “inactive”; and `Nc1nc(N)nc(-c2ccc(Cl)cc2)n1`, with “inactive”; and `Cc1cccc(-c2cc3nc4c(c(N5CCCC(O)C5)n3n2)CCC4)c1` (configuration not stated), with “inactive”.

Consider `C=C1[C@@H](O)[C@H](CC(C)C)N(Cc2ccccc2Br)S1(=O)=O`, for which the outcome was inactive. Then `Cc1c(NC(=S)NC(=O)c2sc3ccccc3c2Cl)cccc1C(=O)O`, with “inactive”; and `CCn1nnc(NC(=O)c2sc3ccccc3c2Cl)n1`, with “inactive”; and `Fc1ccc(-c2csc3nnc(SCc4cccnc4)n23)cc1`, with “inactive”. As for `CC(C)(C)OC(=O)N1CCCN(C(=O)c2ccc(Cl)cc2)CC1`, the compound was classed as inactive.

As for `COc1nc(Nc2ccccc2)nc(OC)n1`, the result was inactive. The value for `CC1(C)N=C(c2ccccc2)C(c2ccccc2)=N1` was “inactive”; that for `COc1ccc2nc3ccccc3nc2c1NC(=O)c1ccc(Cl)cc1` was “inactive”. Then `Cc1c(C)n(CCCN(C)C)c2ncnc(Nc3ccccc3)c12`, with “inactive”; and `COc1ccc(C)c(-n2c(=O)n(Cc3ccccc3)c(=O)c3[nH]cnc32)c1`, with “inactive”. The value for `COc1ccc(CCn2nnc(-c3ccc(NC(C)=O)c(Cl)c3)n2)cc1` was “inactive”. Turning to `NC(=O)COC(=O)c1ccccc1Oc1ccccc1`, the call was inactive.

As for `Cc1ccc(OCC(=O)NC(C)c2ccccc2)cc1` (configuration not stated), the compound was called inactive.

On to `Fc1ccc(-c2cc(C(F)(F)F)nc(-n3cncn3)n2)cc1`, for which the outcome was inactive. Then `CCOC(=O)c1cnc2c(cnn2C)c1Oc1ccc(OC)cc1`, with “inactive”. The value for `CCOC(=O)Nc1ccc2c(c1)Sc1ccccc1N2C(=O)CCN1CCOCC1` was “inactive”; that for `CCNc1nc(CC)nc2c1oc1ccccc12` was “inactive”; that for `CCCCn1c(-c2ccncc2)nc2c1c(=O)[nH]c(=O)n2CC(C)C` was “inactive”. Regarding `COCCn1c(-c2ccc3ccccc3c2)nc2c1c(=O)[nH]c(=O)n2CC(C)C`, the call was inactive. Regarding `Cc1cc(S(=O)(=O)NCc2cccnc2)ccc1F`, the result was inactive. Then `Cc1cccn2cc(CCNS(=O)(=O)c3cccs3)nc12`, with “inactive”. On to `COc1cc2ccc(C(C)=NNC(N)=S)cc2cc1OC`, for which the call was inactive. For the compound `O=C(Nc1ccnn1C1CCN(C2CCC2)CC1)c1ccccc1Cl`, the compound was called inactive. As for `CC1Cc2ccccc2N1C(=S)NC(=O)c1cccc(Br)c1` (configuration not stated), the result was inactive. `O=S(=O)(NCC1CCCO1)c1ccc(Cl)nc1` (configuration not stated): the compound was classed as inactive. For the compound `CC(C)CC(=O)Nc1c2c(nn1-c1ccc(F)cc1)CS(=O)(=O)C2`, the call was inactive.

For `Cc1ccccc1-n1nc2c(c1NC(=O)c1cc3ccccc3oc1=O)CS(=O)(=O)C2`, the compound was classed as inactive. Consider `O=C1N(c2ccccc2)c2ccccc2[C@]12C[C@H](O)CO2`, for which the outcome was inactive. The value for `CC(C(=O)Nc1ccc2[nH]c(=O)[nH]c2c1)N1CCN(Cc2ccc3c(c2)OCO3)CC1` (configuration not stated) was “inactive”; that for `O=C(c1ccco1)N1CCN(C2CN(Cc3ccccc3)S(=O)(=O)C2)CC1` (configuration not stated) was “inactive”; that for `COc1ccc(-c2nnc3sc(-c4ccco4)nn23)cc1OC` was “inactive”. Then `COc1ccc(-c2nc(C(=O)O)cs2)cc1OC`, with “inactive”.

As for `COc1ccc(-c2ccncc2)cc1OC`, the compound was classed as inactive. The value for `Cc1ccc2nc(N3CCN(C(=O)CCCC(=O)O)CC3)nc(-c3ccccc3)c2c1` was “inactive”; that for `COc1ccc(-c2nnn(Cc3nc(N)nc(N4CCOCC4)n3)n2)cc1OC` was “inactive”; that for `COc1ccc(-c2cc(-c3ccco3)[nH]c(=O)c2C#N)cc1OC` was “inactive”. `CC(C)C(C(=O)NCc1ccco1)N(CC1CCCO1)C(=O)CNS(=O)(=O)c1ccc(F)cc1` (configuration not stated): the compound was classed as inactive. The value for `COc1cccc(-n2c(=O)n(Cc3ccccc3)c(=O)c3[nH]cnc32)c1C` was “inactive”; that for `CCOc1nc(NC(=O)NS(=O)(=O)c2cccc(Cl)c2)nc(-c2ccccc2)n1` was “inactive”. The value for `COc1ccccc1-n1cnc2sc(C)c(C)c2c1=O` was “inactive”; that for `CCCCNC(=O)O[C@H]1C[C@@H]2CCN3C(=O)CCC[C@H]([C@H]1CC)[C@H]23` was “inactive”; that for `COc1ccc(CCNS(=O)(=O)c2cccc(C)c2)cc1OC` was “inactive”. `CCNC(=O)C1(C)CCCN1Cc1cccc(C(F)(F)F)c1` (configuration not stated): the compound was called inactive. For the compound `CCN(CC)CCCN=C1N[C@@H](c2ccccc2)C(C(=O)OC)=C(C)N1CC`, the call was inactive. The value for `O=C(c1ccccc1F)N1CCCC(N2CCN(Cc3ccc4c(c3)OCO4)CC2)C1` (configuration not stated) was “inactive”; that for `COc1ccc(S(=O)(=O)N(C)c2ccc(C(=O)N3CCCC3)cc2)cc1OC` was “inactive”; that for `CCN(CC)C(=O)c1ccccc1NS(=O)(=O)c1ccc(C)cc1` was “inactive”.

Turning to `CCN(CCC(=O)O)c1ccccc1`, the call was inactive. Turning to `CCCCC(=O)N(C)c1c(CC)nc2c(OCc3ccc(C(F)(F)F)cc3)cccn12`, the compound was classed as inactive. On to `C=C(C)n1c(=O)n(Cc2ccccc2C)c2ccccc21`, for which the compound was classed as inactive.

As for `CCOC(=O)N1CCN(S(=O)(=O)N2CCCC(C(=O)NCc3cc(OC)ccc3OC)C2)CC1` (configuration not stated), the compound was called inactive. Take `CCCNC(=O)C1(C)CCN(C(=O)c2cccc(C(F)(F)F)c2)C1` (configuration not stated): the compound was classed as inactive.

As to `COc1cc(C(F)(F)F)c(C(=O)NCc2cccc(Cl)c2)cn1`, the outcome was inactive.

Regarding `CCn1cc(S(=O)(=O)NCCc2ccc(OC)c(OC)c2)cn1`, the result was inactive. For the compound `O=C(Nc1nnc(-c2ccc(Cl)cc2)o1)NC1CCCCC1`, the compound was classed as inactive.

With `COc1cc2cnc(-c3ccsc3)cc2cc1OC`, the compound was classed as inactive. Consider `CCOC(=O)C1CCCN(C(=O)c2cccnc2Oc2ccccc2)CC1` (configuration not stated), for which the compound was classed as inactive. As to `CCc1cccc(NC(=O)C2CCCN2S(=O)(=O)c2ccc3c(c2)n(C)c(=O)c(=O)n3C)c1` (configuration not stated), the compound was classed as inactive. With `CCOC(=O)c1ccc(S(=O)(=O)N2CCC(C(=O)Nc3nnc(C)o3)CC2)cc1`, the compound was classed as inactive.
